According to PubChem BioAssay (NCATS):
Results filed as inconclusive are left out. Active and inactive are the calls of the source. Calls come from the whole dose curve; as a rule, active = well fitted inhibition curve with a large enough effect; inconclusive = small, poorly fitted or top-dose-only effect; inactive = flat fitted curve, though single readings scatter.

Key:
[1] = test system: CRL-7250; assay: Cytotoxic Profiling of Annotated Libraries Using Quantitative High-Throughput Screening (AID 1296008); details: Five cell lines viability, CellTiter-Glo ATP luminescence, 48-72 h; max response: active compounds read low; for max response: % is set by controls: 0 for no effect and ±100 for the full control effect
Summary of the method: (§1)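 Cytotoxicity was measured as CellTiter-Glo ATP luminescence, read after 10 min at room temperature. Compound treatment of the cells lasted 48 or 72 hr at 37 degrees Celsius in a qHTS format.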

[2] = test system: HEK293; assay: as above; details: Five cell lines viability, CellTiter-Glo ATP luminescence, 48-72 h; max response: active compounds read low
Summary of the method: as §1

[3] = test system: HaCat; assay: as above; details: Five cell lines viability, CellTiter-Glo ATP luminescence, 48-72 h; max response: active compounds read low
Summary of the method: as §1

[4] = test system: KB-3-1; assay: as above; details: Five cell lines viability, CellTiter-Glo ATP luminescence, 48-72 h; max response: active compounds read low
Summary of the method: as §1

[5] = test system: NIH3T3; assay: as above; details: Five cell lines viability, CellTiter-Glo ATP luminescence, 48-72 h; max response: active compounds read low
Summary of the method: as §1

[6] = test system: HEK293T; assay: qHTS assay to identify novel small-molecules to repurpose for Merkel cell carcinoma treatment (AID 1296009); details: MCC and control cell lines, CellTiter-Glo viability, 72 h; series mostly up to 44.8 µM
Summary of the method: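 Cell viability measured by CellTiter-Glo following 72 hr compound treatment at 37 degree celsius, with NPC and MIPE libraries tested in 8- and 11-point concentration series.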
Note: nearly all actives have a fitted effect of over 60% in size.

C=C1CC2C3(C)C(OC(C)=O)CC(=O)OC(C)(C)C3C(O)C(OC(C)=O)C2(C)C2C(=O)OC(C)C(=O)C12C (configuration not stated)
inactive: max response [1] -7.53% | outcome [2] | max response [3] -15.7% | max response [4] 8.43% | max response [5] -3.76% | Potency [6]

C[C@@H]1O[C@@H](O[C@H]2[C@H](OC(=O)[C@]34CCC(C)(C)C[C@H]3C3=CCC5[C@@]6(C)CC[C@H](O[C@@H]7O[C@H](CO[C@@H]8OC[C@H](O)[C@H](O)[C@H]8O)[C@@H](O)[C@H](O)[C@H]7O)C(C)(C)C6CC[C@@]5(C)[C@]3(C)C[C@H]4O)OC[C@@H](O)[C@@H]2O)[C@H](O)[C@H](O)[C@H]1O[C@@H]1OC[C@H](O)[C@H](O[C@@H]2OC[C@@H](O)[C@H](O)[C@H]2O)[C@H]1O (some centres not stated)
inactive: max response [1] -0.806% | outcome [2] | max response [3] -0.578% | outcome [4] | outcome [5] | outcome [6] inactive [at 9.27 µM]

C=C1CCC2C(OC(=O)C2(O)COC(C)=O)C2C(=C)C(O)CC12 (configuration not stated)
inactive: max response [1] -7.9% | outcome [2] | max response [3] -8.75% | max response [4] 8.26% | max response [5] -5.53% | Potency [6]

C[C@@H]1O[C@@H](O[C@@H]2[C@@H](O)[C@@H](O)[C@H](O[C@@H]3[C@@H](O)[C@@H](O[C@]4(CO)O[C@H](CO)[C@@H](O)[C@@H]4OC(=O)/C=C/c4ccc(O)cc4)O[C@H](CO)[C@H]3OC(=O)/C=C/c3ccc(O)cc3)O[C@H]2C)[C@H](O)[C@H](O)[C@H]1O
inactive: max response [1] -4.29% | outcome [2] | max response [3] 1.83% | outcome [4] | outcome [5] | outcome [6] inactive [at 9.27 µM]

COc1cc(CC(COC2OC(CO)C(O)C(O)C2O)c2cc(/C=C/CO)cc(OC)c2O)ccc1O (configuration not stated)
inactive: outcome [1] | outcome [2] | max response [3] 1.49% | max response [4] 1.74% | outcome [5] | Potency [6]

COC1CC(=O)CCC(C)OC(=O)CC1O (configuration not stated)
inactive: max response [1] -4.48% | outcome [2] | max response [3] 1.84% | outcome [4] | max response [5] 4.21% | Potency [6]

CC1(C)CCC(C)(C)c2cc([C@@H](O)C(=O)Nc3ccc(C(=O)O)cc3F)ccc21
inactive: max response [1] -3.37% | outcome [2] | max response [3] -6.8% | outcome [4] | outcome [5] | Potency [6]

Cc1coc2c1CC1OC1(C)CCC1OC1(C)C2 (configuration not stated)
inactive: max response [1] 4.59% | outcome [2] | max response [3] 3.75% | max response [4] 8.78% | outcome [5] | Potency [6]

COc1c(OC2OC(CO)C(O)C(O)C2O)ccc(O)c1C(=O)OCc1ccccc1O[C@@H]1O[C@H](CO)[C@@H](O)[C@H](O)[C@H]1O (some centres not stated)
inactive: outcome [1] | outcome [2] | max response [3] 3.76% | outcome [4] | max response [5] -1.73% | Potency [6]

C=C1CC[C@H]2[C@@](C)(CCC[C@@]2(C)C(=O)O)[C@@H]1CCC(C)CCO (some centres not stated)
inactive: max response [1] -8.65% | outcome [2] | max response [3] 1.39% | max response [4] 2.57% | max response [5] 3.89% | Potency [6]

CC(C)(C)NCc1cc(Nc2ccnc3cc(Cl)ccc23)c2c(c1O)CCCC2
inactive: max response [1] 1.77% | outcome [2] | max response [3] -6.14% | max response [4] 7.98% | outcome [5] | outcome [6] inactive [at 0.588 µM]

C[C@@H]1O[C@@H](O[C@H]2[C@H](O[C@H]3CC[C@@]4(C)C(CC[C@]5(C)C4CC=C4[C@@H]6CC(C)(C)CC[C@]6(C(=O)O)CC[C@]45C)[C@]3(C)CO)OC[C@H](O)[C@@H]2O)[C@H](O)[C@H](O[C@@H]2OC[C@@H](O)[C@H](O)[C@H]2O)[C@H]1O (some centres not stated)
inactive: max response [1] 0.8% | outcome [2] | max response [3] 3.75% | outcome [4] | max response [5] -3.35% | outcome [6] inactive [at 9.27 µM]

CC(=O)c1c(C)cc(O[C@@H]2O[C@H](CO)[C@@H](O)[C@H](O)[C@H]2O)cc1O
inactive: outcome [1] | outcome [2] | max response [3] 3.2% | max response [4] -6.9% | max response [5] 0.376% | Potency [6]

COC(=O)[C@H](OC(C)=O)[C@H]1C(C)(C)C(=O)[C@H]2CC3=C4CC(=O)O[C@@H](c5ccoc5)[C@]4(C)CCC3[C@@]1(C)C2=O (some centres not stated)
inactive: max response [1] -5.81% | outcome [2] | max response [3] -1.64% | outcome [4] | outcome [5] | Potency [6]

CC(C)C1=CC2=CCC3[C@](C)(CCC[C@@]3(C)C(=O)O)C2CC1=O (some centres not stated)
inactive: outcome [1] | outcome [2] | max response [3] 1.19% | max response [4] 8.65% | outcome [5] | Potency [6]

NC(=O)[C@H]1CCCCc2c1[nH]c1ccc(Cl)cc21
inactive: outcome [1] | outcome [2] | max response [3] -14.2% | max response [4] 7.59% | max response [5] 4.7% | Potency [6]

COC1CC(OC2CCC3(C)C(=CCC4C3CCC3(C)C(C(C)O)CCC43O)C2)OC(C)C1OC1OC(C)C(OC2OC(COC3OC(COC4OC(CO)C(O)C(O)C4O)C(O)C(O)C3O)C(O)C(O)C2O)C(OC)C1O (configuration not stated)
inactive: max response [1] -10.5% | outcome [2] | max response [3] -1.65% | outcome [4] | outcome [5] | outcome [6] inactive [at 9.27 µM]
